From PubChem BioAssay (NCATS)
Records with an inconclusive call do not appear. A call without a number means that no potency is given here. Activity calls are given as the source filed them. Calls follow the shape of the dose curve; as a rule, active = well fitted inhibition curve with a large enough effect; inconclusive = small, poorly fitted or top-dose-only effect; inactive = flat fitted curve, though single readings scatter.

Assays:
Assay in all cases: qHTS profiling for inhibitors of Plasmodium falciparum proliferation (AID 504749); also: nearly all actives have a fitted effect of over 60% in size
Conditions in all cases: P. falciparum in erythrocytes, SYBR Green DNA, 72 h; series mostly up to 28.7 µM
[1] = system: DIV30
Procedure, shortened: (§1)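 Fluorescence of SYBR Green-bound parasite DNA, read at 485/535 nm, served as the growth measure. Infected erythrocytes were cultured with compound 72 h; artemisinin (0.29 uM) and DMSO wells defined the normalization range.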

[2] = system: Dd2
Procedure, shortened: as §1

[3] = system: FAB9
Procedure, shortened: as §1

[4] = system: GB4
Procedure, shortened: as §1

[5] = system: HB3
Procedure, shortened: as §1

[6] = system: ICS
Procedure, shortened: as §1

[7] = system: JCK
Procedure, shortened: as §1

[8] = system: N140
Procedure, shortened: as §1

[9] = system: P93_24
Procedure, shortened: as §1

[10] = system: P94_40
Procedure, shortened: as §1

[11] = system: PAD
Procedure, shortened: as §1

[12] = system: PC15
Procedure, shortened: as §1

[13] = system: PC26
Procedure, shortened: as §1

[14] = system: PC49
Procedure, shortened: as §1

[15] = system: TAB109
Procedure, shortened: as §1

[16] = system: TAB113
Procedure, shortened: as §1

[17] = system: TAB165
Procedure, shortened: as §1

[18] = system: W2
Procedure, shortened: as §1

[19] = system: SC27B
Procedure, shortened: as §1

[20] = system: ECU
Procedure, shortened: as §1
Potency is read from the fitted curve at half-maximal effect.

SMILES	Potency [1]	Potency [2]	Potency [3]	Potency [4]	Potency [5]	Potency [6]	Potency [7]	Potency [8]	Potency [9]	Potency [10]	Potency [11]	Potency [12]	Potency [13]	Potency [14]	Potency [15]	Potency [16]	Potency [17]	Potency [18]	Potency [19]	Potency [20]
CC(=O)Nc1c(I)c(C(=O)O)c(I)c(N(C)C(C)=O)c1I	inactive	inactive	inactive	inactive	inactive	inactive	inactive	inactive	inactive	inactive	inactive	inactive	inactive	inactive	inactive	inactive	inactive	inactive		
O=C1c2ccccc2C(=O)C1c1ccc(Cl)cc1	inactive	inactive	inactive	inactive	inactive		inactive	inactive	inactive	inactive	inactive	inactive	inactive	inactive	inactive	inactive	inactive	inactive	inactive	
CCSc1ccc2c(c1)N(CCCN1CCN(C)CC1)c1ccccc1S2	inactive	inactive	inactive		inactive		inactive	inactive	inactive	inactive	inactive	inactive	inactive	inactive	inactive		inactive			inactive
COc1ccc2c(c1)OC(C)(C)C(c1ccccc1)C2c1ccc(OCCN2CCCC2)cc1 (stereo not drawn)	12 µM (active)	3.98 µM (active)		4.78 µM (active)	7.94 µM (active)	2.82 µM (active)		5.01 µM (active)	5.01 µM (active)	6.31 µM (active)	8.91 µM (active)	11.2 µM (active)	4.78 µM (active)		3.16 µM (active)	8.91 µM (active)	3.16 µM (active)	1.69 µM (active)	8.91 µM (active)	8.91 µM (active)
CN(C)CCOc1ccc(/C(=C(/CCCl)c2ccccc2)c2ccccc2)cc1	inactive	inactive	inactive		inactive	inactive	inactive	inactive	inactive	inactive	inactive		inactive	inactive	inactive	inactive	inactive	inactive	inactive	inactive
CC(C)=CCC/C(C)=C/C=C/C(C)=C/C=C/C(C)=C/C=C/C=C(C)/C=C/C=C(C)/C=C/C=C(\C)CCC=C(C)C	inactive	inactive	inactive	inactive		11.2 µM (active)	inactive	inactive					inactive		inactive	inactive				
Nc1ccc(N=Nc2ccccc2)c(N)n1	inactive	inactive		13.5 µM (active)	inactive	inactive	inactive		inactive	inactive	inactive	inactive	inactive	inactive		inactive	inactive	inactive	inactive	
CC(=O)c1ccc2c(c1)N(CCCN1CCN(CCO)CC1)c1ccccc1S2	16.9 µM (active)	12.6 µM (active)		8.49 µM (active)		7.94 µM (active)			8.91 µM (active)	10 µM (active)		11.2 µM (active)	7.57 µM (active)	11.2 µM (active)	7.08 µM (active)		11.2 µM (active)	5.36 µM (active)		12.6 µM (active)
O=C1CCC(c2ccccc2)(C2CCN(Cc3ccccc3)CC2)C(=O)N1 (stereo not drawn)	inactive		inactive		inactive	inactive	inactive	inactive	inactive	inactive	inactive	inactive	inactive	inactive		inactive	inactive	6.75 µM (active)	inactive	inactive
CCCCC/C=C\C/C=C\C/C=C\CCCCC(=O)O	inactive	inactive	inactive		inactive		inactive	inactive	inactive	inactive	inactive	inactive	inactive	inactive	inactive		inactive	inactive	inactive	inactive
CCN(CC)CCCC(C)Nc1cc(/C=C/c2ccccc2Cl)nc2cc(Cl)ccc12 (stereo not drawn)	1.69 µM (active)	2.24 µM (active)		4.78 µM (active)	2 µM (active)	0.398 µM (active)	11.2 µM (active)	3.16 µM (active)	2 µM (active)	1.78 µM (active)	1 µM (active)	2 µM (active)	5.36 µM (active)	8.91 µM (active)	2.51 µM (active)	1.78 µM (active)	2.24 µM (active)	0.601 µM (active)	2.82 µM (active)	2.51 µM (active)
CC(C)CCCCCCc1ccc(O)cc1	inactive	inactive	inactive	inactive	inactive	12.6 µM (active)	inactive	inactive		12.6 µM (active)		inactive	inactive	inactive	inactive					
CO/N=C(/C(=O)N[C@@H]1C(=O)N2C(C(=O)O)=C(COC(N)=O)CS[C@H]12)c1ccco1	inactive	inactive	inactive			8.91 µM (active)	inactive	inactive		inactive	inactive	inactive	inactive	inactive	inactive	inactive	inactive		inactive	inactive
O=C(c1cc2ccccc2o1)N1CCN(Cc2ccccc2)CC1	inactive	inactive	inactive		inactive	inactive	inactive			inactive		inactive		inactive	8.91 µM (active)		11.2 µM (active)			
CCN(CC)CCOc1ccccc1OC	inactive	inactive	inactive		inactive	inactive	inactive	inactive	inactive	inactive	inactive	inactive	inactive	inactive	inactive	inactive	inactive		inactive	inactive
NC(=O)CC[C@@H]1NC(=O)[C@H](Cc2ccccc2)NC(=O)[C@H](Cc2ccc(O)cc2)NC(=O)[C@@H](N)CSSC[C@@H](C(=O)N2CCC[C@H]2C(=O)N[C@@H](CCCN=C(N)N)C(=O)NCC(N)=O)NC(=O)[C@H](CC(N)=O)NC1=O	inactive	inactive	inactive			8.91 µM (active)	inactive					inactive		inactive				8.49 µM (active)	inactive	
Cn1c(=O)c2c(ncn2CCOC(=O)C(C)(C)Oc2ccc(Cl)cc2)n(C)c1=O	inactive	inactive	inactive	inactive	inactive	inactive	inactive					inactive	inactive	inactive		inactive		inactive	inactive	
O=C(CCCN1CCC(C(=O)c2ccc(F)cc2)CC1)c1ccc(F)cc1	inactive	8.91 µM (active)	inactive				inactive	inactive	inactive	inactive	inactive					inactive		3.79 µM (active)	inactive	inactive
CC(=O)Nc1ccc(NC(=S)NC(=O)c2ccc(C(C)(C)C)cc2)cc1	inactive		inactive	inactive	inactive	12.6 µM (active)	inactive	inactive	inactive	inactive	inactive		inactive	inactive		inactive		7.57 µM (active)	inactive	inactive
Cc1cc(C)c(NC(=O)C[C@H](CC(=O)O)c2cccc3ccccc23)c(C(=O)N2CCC3(CCCC3)CC2)c1	inactive		inactive	inactive	inactive		inactive	inactive	inactive	inactive	inactive	inactive	inactive	inactive	inactive	inactive	inactive		inactive	inactive
NC(=S)N=Nc1ccc(NN=C(N)N)cc1	9.53 µM (active)	2.51 µM (active)	11.2 µM (active)	6.75 µM (active)	5.62 µM (active)	5.01 µM (active)	8.91 µM (active)	7.94 µM (active)	5.01 µM (active)	7.94 µM (active)	11.2 µM (active)	8.91 µM (active)			11.2 µM (active)		7.94 µM (active)	1.69 µM (active)	11.2 µM (active)	
CS(=O)(=O)c1ccc([C@@H](O)[C@@H](COC(=O)CN)NC(=O)C(Cl)Cl)cc1	inactive	6.31 µM (active)	inactive		inactive		inactive	inactive			inactive	inactive	inactive	inactive	8.91 µM (active)	inactive			inactive	inactive
CC(=O)[O][Al][O]C(C)=O	inactive	inactive	inactive		inactive	inactive	inactive	inactive	inactive	inactive	inactive	inactive	inactive	inactive	inactive	inactive	inactive	inactive	inactive	inactive
CCCCCCCCCCCCCCCCCCCCCC(=O)Nc1ccn([C@@H]2O[C@H](CO)[C@@H](O)[C@@H]2O)c(=O)n1	inactive	inactive	inactive		inactive		inactive	inactive	inactive	inactive	inactive	inactive	inactive	inactive	inactive	inactive	inactive		inactive	inactive
CSc1nc2cc(Oc3cccc(Cl)c3Cl)c(Cl)cc2[nH]1	10.7 µM (active)	14.1 µM (active)		12 µM (active)	8.91 µM (active)			8.91 µM (active)	10 µM (active)	10 µM (active)		8.91 µM (active)	5.36 µM (active)	12.6 µM (active)	7.94 µM (active)	8.91 µM (active)	7.94 µM (active)	6.75 µM (active)	12.6 µM (active)	6.31 µM (active)
COc1ccc2c(=O)c(C)c(-c3ccccc3)oc2c1CN(C)C	inactive		inactive	inactive	inactive		inactive				inactive	inactive	inactive	inactive	inactive	inactive	inactive	6.75 µM (active)	inactive	inactive
O=C(CCCN1CCN2CCCC2C1)c1ccc(F)cc1 (stereo not drawn)	inactive	12.6 µM (active)	inactive		inactive	inactive	inactive	10 µM (active)		inactive	inactive	inactive	inactive	inactive				6.01 µM (active)	inactive	inactive
Cc1cccc(C)c1NC(=O)C1CCCCN1C (stereo not drawn)	inactive	inactive	inactive		inactive	inactive	inactive	inactive	inactive	inactive	inactive	inactive	inactive	inactive	inactive	inactive	inactive		inactive	inactive
